# PubChem BioAssay (NCI)
# This is part of a sample that, as a whole, favours compounds with a hit. Of some 83,000 tested, about 20% had one in any assay.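 Plates (96-well) were seeded with cells, treated with compound at one concentration, and incubated for 48 hours before percent growth was determined.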 The source made the active and inactive calls. How the source made its calls: active means growth percent below 10; inactive means the rest.
# Tested on: NCI/ADR-RES ovarian
# Test: NCI-60 one-dose screen, 48 h (100 = growth as untreated, 0 = no growth, -100 = all killed)
# Conditions: 10 µM unless noted
row,SMILES,growth
1,O=c1[nH]c2c(s1)CCCC2CN1CCCCC1 (stereo unspecified),99% (inactive)
2,O=C(N/N=C/c1cccc(O)c1)c1ccccc1Nc1cccc(C(F)(F)F)c1,83.4% (inactive)
3,COc1cc2nc(-c3ccc(C#N)cc3)[nH]c(=O)c2cc1OC,98.7% (inactive)
4,O=C(Nc1ccccc1)Oc1ccccc1-c1ccccc1,99.9% (inactive)
5,O=C1Nc2c(ccc(Cl)c2Cl)/C1=C/c1ccccn1,82.5% (inactive)
6,COc1cc2nnn3c4ncccc4c(N=O)c3c2cc1OC,44.6% (inactive)
7,C(=N\Nc1ncc(-c2cc3cc4c(cc3o2)OCO4)s1)/c1c[nH]c2ccccc12,10.7% (inactive)
8,C1=C2CNCC3=Cc4ccc5ccccc5c4OC23Oc2c1ccc1ccccc21,-21.4% (active)
9,Nc1cc(N)c2cccnc2c1O,71.7% (inactive)
10,CC1=NNC(=O)C1CCC(=O)N/N=C(\C)c1ccc2ccccc2c1 (stereo unspecified),94.3% (inactive)
11,COc1ccc(CNC(=O)COc2ccc(/C=N/Nc3nc4ccccc4s3)cc2)cc1,23.3% (inactive)
12,CCCN=C(N)c1ccc(NC(=O)c2ccc(C(=O)Nc3ccc(C(N)=NCCC)cc3)cc2)cc1,98.4% (inactive)
13,BrC(Br)(Br)c1cnc2ccccc2n1,44.3% (inactive)
14,O=C1/C(=C\c2cn(Cc3ccccc3)c3ccc(Br)cc23)c2ccccc2N1c1c(Cl)cccc1Cl,98.4% (inactive)
15,COc1ccc(-n2cc(-c3cc(OC)c(OC)c(OC)c3)n(C(C)=O)c2=O)cc1,100% (inactive)
16,O=C(N/N=C/c1ccc(O)c(O)c1)c1sc2ccccc2c1Cl,83.7% (inactive)
